Bioassay records as filed in PubChem BioAssay.
AmpC inh no detg – AmpC beta-lactamase inhibition without detergent. AmpC nitrocefin hydrolysis, absorbance 480 nm, 0.0001% Triton. Potency, µM (titrated, usually from 57.1 µM), actives largely listed as inhibitors. 330,000 tested, 0.52% active; note: nearly all actives have a fitted effect of over 20% in size
Target sequence (P00811 whole entry, looked up): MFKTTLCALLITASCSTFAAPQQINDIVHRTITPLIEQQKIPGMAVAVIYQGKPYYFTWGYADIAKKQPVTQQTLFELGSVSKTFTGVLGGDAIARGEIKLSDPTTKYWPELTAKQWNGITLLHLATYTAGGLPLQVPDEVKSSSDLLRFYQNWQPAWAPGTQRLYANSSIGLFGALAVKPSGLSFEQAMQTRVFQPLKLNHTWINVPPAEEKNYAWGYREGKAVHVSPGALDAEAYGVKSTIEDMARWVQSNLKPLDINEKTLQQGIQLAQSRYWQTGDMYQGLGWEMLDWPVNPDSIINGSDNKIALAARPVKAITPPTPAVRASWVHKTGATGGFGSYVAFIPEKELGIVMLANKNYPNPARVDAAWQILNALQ
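AmpC (5.3 nM in the dispensed reagent) in 20 mM phosphate pH 7.0 with 0.01% (detergent screen) or 0.0001% Triton X-100 was preincubated with compounds for 15 min at room temperature. Nitrocefin was then added from an 800 uM solution, and hydrolysis was followed at 480 nm.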
Cycloheximide cs – counter-screen for Shiga toxin inhibitors: cycloheximide protein synthesis inhibition | AID 2314 | cell reporter, cycloheximide protein synthesis inhibition counterscreen | max response, % | 300,000 tested, 12% active; in the data active = max response mostly above about 13%, no sharp cut-off; inactive = mostly below about 14%; note: read at 38.3 µM for the half of the compounds with a filed dose
AMA1-RON2 inh – AMA1-RON2 (P. falciparum) interaction inhibition; 360,000 tested, 0.2% active; Potency, µM (highest dose often 58.2 µM), hits mostly inhibitors; AID 720542; AlphaScreen AMA1-biotinylated RON2 peptide binding; note: nearly all actives have a fitted effect of over 45% in size
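AMA1 (3D7) with his tag at 25 nM final met compounds first, then biotinylated RON2 peptide at 25 nM; detection used donor plus acceptor beads, 10 µg/mL apiece, read by AlphaScreen after 30 min at room temperature.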
AmpC detergent – AmpC beta-lactamase inhibition with detergent present. 370,000 tested, 0.041% active. P00811. AID 485294. Potency, µM (series often up to 114 µM), usual class: inhibitors. AmpC hydrolysis of nitrocefin, absorbance 480 nm, 0.01% Triton; note: nearly all actives have a fitted effect of over 25% in size
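AmpC (5.3 nM in the dispensed reagent) in 20 mM phosphate pH 7.0 with 0.01% (detergent screen) or 0.0001% Triton X-100 was preincubated with compounds for 15 min at room temperature. Nitrocefin was then added from an 800 uM solution, and hydrolysis was followed at 480 nm.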
Shiga inhibitor – Shiga toxin inhibition; Vero cells, Shiga toxin protein synthesis inhibition reporter; AID 2315; inhibition, % at 38.7 µM; 290,000 tested, 9.2% active; in the data active = inhibition mostly above about 28%, no sharp cut-off; inactive = mostly below about 43%
SARS PLpro yeast – blocks SARS-CoV papain-like protease in a yeast assay; S. cerevisiae expressing SARS-CoV PLpro, growth rescue; Potency, µM (doses to about 32.9 µM), usual class: activators; 330,000 tested, 0.19% active; AID 485353; calls by dose curve; note: nearly all actives have a fitted effect of over 55% in size
Large screens that a line does not name were inactive. The entries come from a sample that favours hits as a whole. Unless noted, calls come from the whole dose curve; as a rule, active = well fitted curve in the direction sought with a large enough effect; inconclusive = small, poorly fitted or top-dose-only effect, or another doubt; inactive = no such curve, though single readings can be large; an effect the other way counts as inactive or inconclusive.

Cc1cc(NC2CCCC2)n2nc(C)c(-c3ccccc3)c2n1	Cycloheximide cs 29
C#CCC(NC(=O)c1ccc(C#N)cc1)C(=O)NCCC (configuration not stated)	none (no result: Cycloheximide cs, Shiga inhibitor)
Cc1ccc2c(c1)C(CCN)C(=O)N2Cc1ccccc1 (configuration not stated)	none
COc1ccc(C(=O)Nc2ccc3ccccc3c2)c(OC)c1	Cycloheximide cs 30, Shiga inhibitor 86
Cc1nc2c(c(C)nn2-c2ccccc2)c(C)c1CCC(=O)NCCc1ccccc1	none (no result: AmpC inh no detg, Cycloheximide cs, AMA1-RON2 inh, Shiga inhibitor, SARS PLpro yeast)
COn1c(-c2ccc(Cl)cc2)nc2ccc(Cl)cc21	Cycloheximide cs 27, Shiga inhibitor 69
COc1ccccc1-c1noc(-c2cccnc2)n1	Cycloheximide cs 29.2, Shiga inhibitor 66.7
COCC(C)n1c(C)cc(C(=O)COC(=O)c2nn(C)c(=O)c3ccccc23)c1C (configuration not stated)	none (no result: Cycloheximide cs, AmpC detergent, Shiga inhibitor)
Oc1ccc(-c2nccc(-c3ccc(Br)cc3)n2)cc1	Cycloheximide cs 17, Shiga inhibitor 40
Cc1ccc2[nH]c(=O)c(CN(CCN3CCOCC3)C(=O)Nc3ccccc3F)cc2c1	none
CCOc1ccc(-c2cc(C(=O)NCCCn3ccnc3)c3ccccc3n2)cc1	none
C=CC[C@@H](CC(=O)N[C@H](CO)Cc1ccccc1)C(=O)N[C@H](COC(=O)[C@@H](CC=C)CC(=O)OC(C)(C)C)Cc1ccccc1	none (no result: Cycloheximide cs, AmpC detergent, Shiga inhibitor)
O=C(NC(=O)c1ccccc1)NC1(C(F)(F)F)OCCO1	Cycloheximide cs 48.1, Shiga inhibitor 84.3 (no result: AMA1-RON2 inh)
O=C(Nc1cccnc1)c1ccc(C(=O)Nc2cccnc2)cc1	none
CC(=O)c1sc(-c2ccc(Cl)cc2)nc1C	Cycloheximide cs 26, AmpC detergent inconclusive, Shiga inhibitor 53
CCOC(=O)c1c(/N=C/C2=C(O)CC(C)(C)CC2=O)sc(C(C)=O)c1C	Cycloheximide cs 23, Shiga inhibitor 57
Cc1nn(-c2ccccc2)c2sc(C(=O)N(CC(=O)NC(C)(C)C)Cc3ccco3)cc12	Cycloheximide cs 19
CN(C)C(=O)Oc1ccc(C(=O)c2ccccc2)cc1	Cycloheximide cs 40, Shiga inhibitor 42
Cc1ccc(NC(=O)CCCn2c(=O)c3cccn3c3ccccc32)cc1C	none (no result: AmpC inh no detg, Cycloheximide cs, AMA1-RON2 inh, Shiga inhibitor, SARS PLpro yeast)
O=C(NCC1COc2ccccc2O1)c1ccc(-n2cncn2)c([N+](=O)[O-])c1 (configuration not stated)	none (no result: Cycloheximide cs, Shiga inhibitor)
COc1ccc(Cl)cc1C(=O)n1nc(C)cc1C	none (no result: AmpC inh no detg, SARS PLpro yeast)
C/C(O)=C(/C=Nc1ccccc1)C(=O)Nc1ccccc1	AmpC detergent inconclusive
Nc1nnc(CC(=O)N/N=C/c2cccc([N+](=O)[O-])c2)s1	none
Clc1ccccc1N1CCN(Cc2nnc(-c3ccccc3)o2)CC1	none (no result: AmpC inh no detg, Cycloheximide cs, AMA1-RON2 inh, Shiga inhibitor, SARS PLpro yeast)
CC(NC(=O)Nc1ccc(Br)cc1)C(C)(C)C (configuration not stated)	Cycloheximide cs 27, Shiga inhibitor 80
COc1ccc(Cc2nc(-c3ccccn3)no2)cc1	Cycloheximide cs 41, AmpC detergent inconclusive, SARS PLpro yeast inconclusive
CCN1C(=O)CSC1=Nc1ccc(C(=O)O)cc1	none (no result: Shiga inhibitor)
Clc1ccc(OCc2cnc(Cl)s2)cc1	Cycloheximide cs 26
Cc1ccccc1OCCOc1cccc(/C=N/NC(=O)Cc2nnc(N)s2)c1	Cycloheximide cs 38, Shiga inhibitor 137
CC(=O)N1CCN(c2ccc(NC(=O)c3ccco3)cc2Cl)CC1	Cycloheximide cs 17, Shiga inhibitor 43, SARS PLpro yeast inconclusive
Cc1ccc2cc(CCNC(=O)c3cccs3)c(=O)[nH]c2c1C	Cycloheximide cs 45, AmpC detergent inconclusive, Shiga inhibitor 47
O=C(O)COn1c(-c2ccc(Cl)cc2)nc2ccc(Cl)cc21	Shiga inhibitor 87
CNc1ccccc1C(=O)OCC(=O)c1ccccc1	Cycloheximide cs 46, Shiga inhibitor 33
COc1ccc(N2CCN(CC(O)COc3ccc(C)cc3C)CC2)cc1 (configuration not stated)	AMA1-RON2 inh 25µM
O=C(OCC1CCCO1)c1ccc2c(c1)N(Cc1ccccc1Cl)C(=O)c1ccccc1S2(=O)=O (configuration not stated)	none (no result: AmpC inh no detg, Cycloheximide cs, AMA1-RON2 inh, Shiga inhibitor, SARS PLpro yeast)
O=C(CC(c1cccs1)N1Cc2ccccc2C1=O)Nc1ccc(Cl)cc1 (configuration not stated)	none (no result: AmpC inh no detg, Cycloheximide cs, AMA1-RON2 inh, Shiga inhibitor, SARS PLpro yeast)
NC(=NCc1ccc2c(c1)OCO2)NC(=O)c1ccccc1	none
Clc1ccc(-n2ncc3c(NC4CCCC4)ncnc32)cc1	none (no result: AmpC inh no detg, Cycloheximide cs, AMA1-RON2 inh, Shiga inhibitor, SARS PLpro yeast)
C/C(=N\NC(=S)NCc1ccccc1)c1ccccc1F	Shiga inhibitor 46
O=C1C(c2ccncc2)=C(O)c2ccccc21	AmpC inh no detg inconclusive, Cycloheximide cs 26.1
O=C(Nc1ccccc1O)c1ccc(C(=O)c2ccccc2)o1	Cycloheximide cs 27, AmpC detergent inconclusive, Shiga inhibitor 35
O=C(N=C1SCC(=O)N1c1ccccc1Cl)c1ccccc1	Cycloheximide cs 35, Shiga inhibitor 73
C/C(=N\NC(=O)C1(C)CC1(Br)Br)c1cccc(NC(=O)C(C)(C)C)c1 (configuration not stated)	none
CC(C)CC(NC(=O)C(Cc1ccc(OCc2ccccc2)cc1)NC(=O)OC(C)(C)C)C(N)=O (configuration not stated)	AmpC inh no detg 7.1µM
COc1ccc(-c2csc(-n3ncc(-c4cccs4)c3N)n2)cc1	none
S=C(NNC(=S)Nc1ccc(Cl)cc1)NNc1ccccc1	none (no result: AmpC inh no detg, Cycloheximide cs, AmpC detergent, Shiga inhibitor, SARS PLpro yeast)
COc1ccccc1CNC(=O)Nc1cccs1	Cycloheximide cs 19.5
O=[N+]([O-])c1ccc(O)c(-c2ccnc3cc(-c4ccccc4)nn23)c1	none (no result: AmpC inh no detg, Cycloheximide cs, AMA1-RON2 inh, Shiga inhibitor, SARS PLpro yeast)
COc1ccc(N2CCN(C(=O)c3cc(=O)c4cc(Cl)ccc4o3)CC2)cc1	none
O=C(Nc1ccccc1)n1ccc(-c2ccc(-n3ccnc3)cc2)n1	Cycloheximide cs 43, Shiga inhibitor 40 (no result: AMA1-RON2 inh)
c1coc(CN(Cc2ccco2)c2ncnc3c2oc2ccccc23)c1	Cycloheximide cs 18.6
CCc1c(C)nc2cc(-c3ccc(OC)cc3)[nH]n2c1=O	Cycloheximide cs 32, Shiga inhibitor 130
Cc1nn(-c2ccccc2)c(Cl)c1/C=N/NC(=O)c1ccccc1NS(=O)(=O)c1cccs1	none
O=C(Nc1nccs1)c1cc2c(s1)-c1ccccc1OC2	Cycloheximide cs 21, AmpC detergent inconclusive, Shiga inhibitor 71
Cc1cccc(NC(=O)c2ccc(Cl)c(S(=O)(=O)N3CCCCCC3)c2)n1	none (no result: Cycloheximide cs, Shiga inhibitor)
O=C(Nc1ccc(-c2nc3ncccc3o2)cc1)c1ccco1	Cycloheximide cs 27, AmpC detergent inconclusive, Shiga inhibitor 66
CC(C)(C)n1nnnc1C(c1ccncc1)N1CCCCCC1 (configuration not stated)	none
O=C(COc1ccc(C(=O)O)cc1)Nc1cccc(C(F)(F)F)c1	none
Cc1ccccc1N1C(=O)/C(=C/c2ccco2)C(=O)NC1=S	AmpC inh no detg 7.08µM, AmpC detergent 44.7µM (no result: AMA1-RON2 inh)
